Data on 93 molecules can be found in PubChem BioAssay AID449762 (Southern Research Specialized Biocontainment Screening …, 2010).

A word on the inhibition: it is the relative decrease from the control value, in per cent.

Among all 330,000 compounds or so, about 1,900 (0.58%) were called active. Not shown: some 4% with an inconclusive outcome. These entries were drawn from the full list. Measured potencies and affinities stand elsewhere. A number with no mark means an inactive call. Rule as the data show it: inconclusive = inhibition above about 70% without an active follow-up result; inactive = below that.

The assay can be described thus: M. tuberculosis growth inhibition, HTS (AID 449762).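 Also: bacterial growth assessed after seven days of incubation.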 Particulars: M. tuberculosis H37Rv growth inhibition, 7H9 media; at 25 µM; hits give high values.
Take `O=C(O)CSc1nnnn1-c1ccc2c(c1)OCCO2`: the inhibition is -0.83%. `CC(C)OC(=O)CSc1nnnn1-c1ccc2c(c1)OCCO2`: the inhibition was -0.39%. The value for `O=C(NCCC1=CCCCC1)C1CCN(S(=O)(=O)c2cccc(C(F)(F)F)c2)CC1` was 5.79%; that for `CSc1nsc(SCCN2C(=O)c3ccccc3C2=O)n1` was 2.52%; that for `CCOC(=O)CSc1snnc1C` was -6.63%. The value for `Nc1nnc(SCCN2C(=O)c3ccccc3C2=O)s1` was -1.41%; that for `CCOC(=O)CSc1nnc(-c2ccccc2)c(=O)[nH]1` was -2.8%. To `Cc1cc(C)nc(NC(=O)CSc2nn(-c3ccccc3)c(=S)s2)n1` belongs -0.15%; to `CCOC(=O)CSc1nn(C)c(=S)s1`, 0.33%.

Turning to `Cc1ccc(NC(=S)N(CCN(C)C)C(C)c2cccnc2)c(C)c1` (stereo not drawn), the inhibition was 4.11%. To `COC(=O)c1cc(OC)c(OC)cc1NC(=O)c1c(-c2ccccc2Cl)noc1C` belongs -3.97%; to `Cc1ccc(-c2csc(NC(=O)c3ccccc3Cl)c2C(=O)O)cc1`, 13.9%; to `CSc1cccc(NC(=O)C2C3C=CC4(O3)C2C(=O)N(CCCN2CCOCC2)C4C(=O)NC2CCCCC2)c1` (stereo not drawn), 3.36%.

Turning to `O=C(c1ccccc1F)N1CCN(S(=O)(=O)c2ccc3ccccc3c2)CC1`, the inhibition was 7.72%.

`COc1ccc(NS(=O)(=O)c2cc(NC(=O)C3CC3)ccc2N2CCCCC2)cc1`: the inhibition was 1.69%. To `Cc1ccc2c(c1)c1c3n2CCN(C(=O)CN2CCN(C)CC2)C3CCC1` (stereo not drawn) belongs -3.37%. Regarding `CC(=O)N1CCn2c3c(c4cc(C)ccc42)CCCC31` (stereo not drawn), the inhibition was 4.84%.

In the case of `CC(C)CCN1CCN(CC(c2ccccc2)c2ccccc2)CC1CCO` (stereo not drawn), the inhibition is -4.44%. The value for `Cc1ccc(Cn2c(=N)c(C(=O)NCc3ccco3)cc3c(=O)n4ccccc4nc32)cc1` was 4.13%; that for `COCCn1c(=N)c(C(=O)NCc2ccco2)cc2c(=O)n3cc(C)ccc3nc21` was 0.47%; that for `COc1ccc(NC(=O)CN2CCN(c3nc(-c4ccc(F)cc4)cs3)CC2)c(OC)c1` was 8.68%. The value for `O=[N+]([O-])c1ccc(F)c(N=Cc2ccc(Br)s2)c1` was 1.92%. The value for `CCN(CC)C(=O)Oc1ccc2c(=O)c(-c3ccccc3)coc2c1` was 64.8%; that for `COc1ccc(-c2coc3cc(OC(=O)N4CCOCC4)ccc3c2=O)cc1` was 10.6%. In the case of `CCOc1ccc(N(CC(=O)Nc2cc(C)cc(C)c2)S(C)(=O)=O)cc1`, the inhibition is 7.61%.

For the molecule `N#C/C(=C/c1ccccc1[N+](=O)[O-])C(=O)NCc1ccco1`, the inhibition was -4.24%. The value for `CCCCSC1=NN1c1nc(N)nc(C)c1CC` was -7.73%; that for `CC1CN(C(=S)c2cccc([N+](=O)[O-])c2)CC(C)O1` (stereo not drawn) was -2.37%. The value for `CC1CN(C(=O)c2cc([N+](=O)[O-])cc([N+](=O)[O-])c2)CC(C)O1` (stereo not drawn) was -5.16%. `Cc1nn(CC(C)C(=O)N2CCN(S(=O)(=O)c3ccc(Cl)cc3)CC2)c(C)c1C` (stereo not drawn): the inhibition was -2.72%. To `CCCCCCCCc1nc(SC(C)C(=O)O)n[nH]1` (stereo not drawn) belongs -1.56%. To `COc1ccc(C2Nc3ccccc3NC3=C2C(=O)CC(C)(C)C3)c(OC)c1OC` (stereo not drawn) belongs 8.53%; to `COc1ccc(-c2nnc(NC(=O)CS(=O)(=O)c3ccc(F)cc3)o2)c(OC)c1`, 7.17%. Turning to `COc1ccc(NC(=O)c2ccc([N+](=O)[O-])o2)cc1`, the inhibition was 6.03%. To `COc1ccc(S(=O)(=O)N(C)CC(=O)NCc2ccco2)cc1Cl` belongs 2.22%; to `CCCn1nnc(NC(=O)COc2ccc(C3CCCCC3)cc2)n1`, -1.63%. The value for `CCCn1nnc(NC(=O)COc2ccccc2Cl)n1` was -5.02%; that for `Cc1cc(C(=O)N(C)CC2CCCN(CCc3ccc(F)cc3)C2)c(C)o1` (stereo not drawn) was -2.12%; that for `N=C1c2ccccc2CN1NC(=O)COc1ccc(Cl)cc1` was -8.46%. The value for `CCc1nn(CCCC(=O)N2CCc3ccccc3C2)c(=O)c2cc3occc3n12` was -0.11%; that for `COc1cccc(NC(=O)CSc2nc(O)c(C)c(=O)n2-c2ccc(C)cc2)c1` was -11.9%. As to `CC(=O)c1ccc(NC(=O)CSc2cn[nH]n2)cc1`, the inhibition is 4.87%.

On to `CCOc1ccc(-n2c(SCC(=O)Nc3ccc(C(=O)O)cc3)nc3ccccc3c2=O)cc1`, for which the inhibition was 1.72%. To `Cc1ccc(NC(=O)CSc2cn[nH]n2)cc1` belongs -2.03%. For `Cc1nnc(NC(=O)CSc2nnc(Cc3cccn3C)n2C)s1`, the inhibition was -5.68%. To `Cc1ccc(S(=O)(=O)N(C)C)cc1NC(=O)c1cccnc1Oc1ccccc1` belongs -2.85%. To `O=C(Nc1ccc2c(c1)OCO2)c1cnn2c1NC(c1ccco1)CC2C(F)(F)F` (stereo not drawn) belongs -5.12%; to `COc1ccc(-c2[nH]ncc2CN(C)Cc2ccccn2)c(OC)c1`, 4.69%.

As for `O=C(NCc1ccccn1)c1cc2c(ccc3ccccc32)oc1=O`, the inhibition is -2.34%. The value for `CCOC(=O)c1ccccc1NC(=O)c1cccc2c1C(=O)N(C1CCN(C(=O)OCC)CC1)C2` was -3.66%. For `CCOC(=O)N1CCC(N2Cc3cccc(C(=O)Nc4cc(F)ccc4F)c3C2=O)CC1`, the inhibition is -1.17%. The value for `Cc1ccc(C2C3=C(CCCC3=O)N=C3c4ccccc4C(=O)C32)cc1` (stereo not drawn) was 4.41%; that for `O=C1CCCC2=C1C(c1ccccc1)C1C(=O)c3ccccc3C1=N2` (stereo not drawn) was 0.55%; that for `CCO[C@@H]1OC(C(=O)NCc2ccccc2)=C[C@H](C)[C@H]1CCCO` was 0.33%. For `CCOC(=O)CSC1=C(C#N)C(C)C2=C(CCCC2=O)N1` (stereo not drawn), the inhibition is 10.6%. The value for `CCOC(=O)CSC1=C(C#N)C(c2ccccc2C)C2=C(CCCC2=O)N1` (stereo not drawn) was -2.12%; that for `Clc1cccc(CN2CCSCC2)c1Cl` was 5.96%.

In the case of `O=C(OCc1ccc(O)cc1)c1c(-c2ccsc2)oc2ccc(N3CCOCC3)cc12`, the inhibition is -0.88%.

Consider `COc1ccc(/C=C/c2c(-c3cccc(C)c3)oc3ccc(N4CCOCC4)cc23)cc1`, for which the inhibition is -2.46%. To `COc1ccc(-c2noc(-c3ccco3)n2)cc1OC` belongs -0.61%; to `CCOC(=O)c1cc(-c2ccncc2)nc2c1c(C)nn2-c1ccccn1`, 0.76%.

With `COc1ccc(-c2cc(C(=O)O)c3c(C)nn(-c4ccccn4)c3n2)cc1`, the inhibition was 10.2%.

In the case of `O=C(NC1CCCC1)C(c1ccncc1)N(C(=O)c1csnn1)C1CCCC1` (stereo not drawn), the inhibition was 3.35%. To `Cc1nnsc1S(=O)(=O)c1ccccc1` belongs -0.59%; to `Nc1nc(-c2ccc(Cl)cc2)c(S(=O)(=O)c2ccccc2)s1`, -1.98%. To `COc1ccc(N(CC(=O)NC2CCCC2)S(=O)(=O)c2c(C)[nH]c(=O)[nH]c2=O)cc1` belongs -3.45%; to `Cc1ccc(OCCNC(=O)CNC(=O)c2ccc(C)cc2)cc1`, 5.29%. To `Cc1ccc(OCc2cc(C(=O)N(C)Cc3nccn3C)no2)cc1C` belongs 8.06%; to `Cc1cc(CN(C)C(=O)c2cc(COc3ccc(C)c(C)c3)on2)on1`, 7.13%; to `Nc1c(C(=O)c2ccc(Cl)cc2)oc2ccccc12`, -21.2%.

With `Cc1cc(C)c(NC(=O)C(C)(C)C)c(Cl)c1`, the inhibition was -1.65%. To `COc1ccc(C(CNC(=O)C(C)(C)Oc2ccc(Cl)cc2)N2CCCC2)cc1` (stereo not drawn) belongs -9.42%. On to `COc1ccc(C(CNC(=O)C(C)(C)Oc2ccc(Cl)cc2)N2CCCCC2)cc1` (stereo not drawn), for which the inhibition is -12.8%. To `CCN(CC)S(=O)(=O)c1ccc(NC(=O)c2ccc(Cl)nc2)cc1` belongs 4%.

Regarding `O=C(O)c1ccccc1/C=N/Nc1ccc(S(=O)(=O)N2CCCC2)cc1[N+](=O)[O-]`, the inhibition is -1.83%.

As for `COc1ccc(Cc2nc3ccc(C(=O)N(C)C(C)c4nccs4)cc3o2)cc1` (stereo not drawn), the inhibition is 1.57%. As to `COc1ccc(-c2ccc([C@H]3[C@H]4C=CC[C@@H](C)[C@@H]4C(=O)N3Cc3ccccc3)c(F)c2)cc1C`, the inhibition was -3.73%. To `CC1(c2ccc(Cl)cc2Cl)OCC(Cn2ccnc2)O1` (stereo not drawn) belongs -2.41%; to `CCC(C)n1ncn(-c2ccc(N3CCN(c4ccc(OCC5COC(Cn6cncn6)(c6ccc(Cl)cc6Cl)O5)cc4)CC3)cc2)c1=O` (stereo not drawn), -3.37%; to `FC(F)(F)c1cc(N2CCNCC2)c2ccccc2n1`, 4.5%. Take `COc1ccc2cc(S(=O)(=O)NCc3cccnc3)ccc2c1`: the inhibition was -6.19%.

On to `c1ccc(OCc2nnc(-c3ccccc3)o2)cc1`, for which the inhibition was 3.84%.

For `Oc1ccccc1-c1nnc(COc2ccc(Cl)cc2Cl)o1`, the inhibition is 2.32%. The value for `Cc1ccccc1C(=O)Nc1cccc(-c2cn3ccccc3n2)c1` was 35.7%. With `O=C(O)CCC(=O)Nc1nnc(C(F)(F)F)s1`, the inhibition was 5.81%. The value for `Cc1nnc(NC(=O)CCC(=O)NC2CCCCCCC2)s1` was 2.33%. The value for `CC(=O)c1cccc(S(=O)(=O)NCCC(=O)NC2CCCCCC2)c1` was 2.95%; that for `CCN(CC)S(=O)(=O)c1ccc(NC(=O)c2ccc(Sc3nncn3C)c([N+](=O)[O-])c2)cc1` was 3.9%; that for `COCCn1c(O)c(/C=N/NC(=O)CSC(=S)N2CCCC2)c(=O)[nH]c1=S` was -6.24%. The value for `CCOc1ccccc1NC(=O)C1CCCN(c2c(CC)c(C)nc3ncnn23)C1` (stereo not drawn) was 3.2%; that for `CCN(c1cccc(C)c1)S(=O)(=O)c1nnc(NC(=O)c2ccco2)s1` was -5.15%.

`CC(C)Cn1c2c(c(O)c(C(=O)Nc3nccs3)c1=O)CCCC2`: the inhibition is 8.72%. Turning to `Cc1csc(NC(=O)c2c(O)c3c(n(CC(C)C)c2=O)CCCC3)n1`, the inhibition was 65.9%.
